Reference: ChEMBL document CHEMBL3988442, “University of Dundee, Small-Polar-MMV Screening Library” (2021)

Target: T1, Methionyl-tRNA synthetase, putative (Leishmania donovani (strain BPK282A1)) (UniProt E9BF75)
T1 sequence (whole entry): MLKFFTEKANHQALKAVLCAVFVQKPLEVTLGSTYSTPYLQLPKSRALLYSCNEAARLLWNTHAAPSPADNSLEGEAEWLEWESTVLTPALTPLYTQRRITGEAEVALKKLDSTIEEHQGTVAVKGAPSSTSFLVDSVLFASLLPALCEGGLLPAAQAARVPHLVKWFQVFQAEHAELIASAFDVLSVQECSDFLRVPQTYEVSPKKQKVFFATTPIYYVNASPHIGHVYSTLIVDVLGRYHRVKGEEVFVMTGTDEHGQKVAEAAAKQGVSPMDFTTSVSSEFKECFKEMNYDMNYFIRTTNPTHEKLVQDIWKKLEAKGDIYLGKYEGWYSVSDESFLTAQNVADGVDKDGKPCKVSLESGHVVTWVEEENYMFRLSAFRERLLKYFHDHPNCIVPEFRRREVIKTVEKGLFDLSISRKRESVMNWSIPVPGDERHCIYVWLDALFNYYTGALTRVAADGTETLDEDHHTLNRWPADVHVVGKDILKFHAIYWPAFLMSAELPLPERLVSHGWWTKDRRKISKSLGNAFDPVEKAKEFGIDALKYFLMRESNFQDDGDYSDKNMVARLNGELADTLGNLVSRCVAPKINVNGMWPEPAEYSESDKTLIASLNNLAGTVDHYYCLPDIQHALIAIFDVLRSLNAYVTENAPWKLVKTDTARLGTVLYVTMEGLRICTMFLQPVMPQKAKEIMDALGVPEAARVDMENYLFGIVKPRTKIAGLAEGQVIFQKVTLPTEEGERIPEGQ
Test: Leishmania donovani Methionine tRNA synthetase (LdMetRS):v7. Dose response assay
Format: functional
Design: conc 80 nM, time 150 minutes

**Q.** `CN(c1cccc(F)c1)c1nc(NCCO)c2cnn(C)c2n1` was tested. Which PXC50 (MAX_EFFECT 8.142493639) did it give?
**A.** < 4

**Q.** And the PXC50 (MAX_EFFECT 9.649122807)?
**A.** < 4

**Q.** What about the PXC50 (MAX_EFFECT 12.83018868) of the same compound?
**A.** < 4

**Q.** How did the PXC50 (BOTTOM 2.756167144, HILLSLOPE 0.998486082, MAX_EFFECT 82.64150943, TOP 95.06215472) turn out when `Cn1ncc2c(NCC(C)(C)O)nc(Nc3ccc(F)c(F)c3)nc21` was run?
**A.** 4.8

**Q.** What about the PXC50 (BOTTOM -1.483509386, HILLSLOPE 0.96789371, MAX_EFFECT 77.86259542, TOP 87.31089032) of the same compound?
**A.** 4.95

**Q.** And the PXC50 (BOTTOM -2.002010489, HILLSLOPE 0.709003451, MAX_EFFECT 80.70175439, TOP 108.677252)?
**A.** 4.69

**Q.** Which results are given for `Cn1ncc2c(N3CCC[C@H]3CO)nc(Nc3ccc(F)c(F)c3)nc21`?
**A.** PXC50 (BOTTOM 3.354874327, HILLSLOPE 0.975942115, MAX_EFFECT 81.27853881, TOP 88.63537555): 5.05; PXC50 (BOTTOM 5.651213015, HILLSLOPE 1.001049773, MAX_EFFECT 83.58490566, TOP 90.01230887): 5.05; PXC50 (BOTTOM 9.222423555, HILLSLOPE 1.183933311, MAX_EFFECT 81.21442125, TOP 84.5225205): 5.23

**Q.** With `C1CCCN(CC2CCCN(Cc3noc(C4CC4)n3)C2)CC1` (stereo unspecified) as the compound, how does the PXC50 (BOTTOM 4.352296135, HILLSLOPE 1.766055102, MAX_EFFECT 53.69127517, TOP 86.72954931) read?
**A.** 4.1

**Q.** What about the PXC50 (BOTTOM 8.24905968, HILLSLOPE 1.172496443, MAX_EFFECT 57.63888889, TOP 100.0) of the same compound?
**A.** 4.05

**Q.** What about the PXC50 (MAX_EFFECT 48.70017331) of the same compound?
**A.** < 4

**Q.** How did the PXC50 (BOTTOM 0.586623965, HILLSLOPE 0.960788857, MAX_EFFECT 61.0738255, TOP 100.0) turn out when `O=C1NCC(c2ccc(F)cc2)Cc2[nH]c(CCN3CCCC3)nc21` (stereo unspecified) was run?
**A.** 4.15

**Q.** What about the PXC50 (BOTTOM 2.860481636, HILLSLOPE 1.198642369, MAX_EFFECT 65.27777778, TOP 100.0) of the same compound?
**A.** 4.21

**Q.** And the PXC50 (BOTTOM -5.455719139, HILLSLOPE 0.971400426, MAX_EFFECT 59.44540728, TOP 100.0)?
**A.** 4.18

**Q.** Which PXC50 (MAX_EFFECT 33.39622642) does the source give for `Cn1ncc2c(NCCO)nc(Nc3cccc(C(F)(F)F)c3)nc21` here?
**A.** < 4

**Q.** And the PXC50 (MAX_EFFECT 39.26940639)?
**A.** < 4

**Q.** What about the PXC50 (MAX_EFFECT 40.60721063) of the same compound?
**A.** < 4

**Q.** With `COC(=O)CNC(=O)c1cccc(C(=O)N(C)c2ccccc2)c1` as the compound, how does the PXC50 (MAX_EFFECT 1.22591944) read?
**A.** < 4

**Q.** And the PXC50 (MAX_EFFECT 1.449275362)?
**A.** < 4

**Q.** And the PXC50 (MAX_EFFECT -3.401360544)?
**A.** < 4

**Q.** Which PXC50 (MAX_EFFECT 9.108159393) does the source give for `NS(=O)(=O)c1cccc(Nc2ncccc2S(N)(=O)=O)c1` here?
**A.** < 4

**Q.** And the PXC50 (MAX_EFFECT 16.73553719)?
**A.** < 4

**Q.** What about the PXC50 (MAX_EFFECT 21.14537445) of the same compound?
**A.** < 4

**Q.** With `CCc1[nH]c2c(CNc3cncc(C(=O)OC)n3)cc(C)cc2c1C` as the compound, how does the PXC50 (MAX_EFFECT 7.798960139) read?
**A.** < 4

**Q.** And the PXC50 (MAX_EFFECT 45.13888889)?
**A.** < 4

**Q.** And the PXC50 (MAX_EFFECT 45.63758389)?
**A.** < 4

**Q.** What does the source list for `CC1COc2ccccc2N1C(=O)CCc1cscn1` (stereo unspecified)?
**A.** PXC50 (MAX_EFFECT 3.401360544): < 4; PXC50 (MAX_EFFECT 4.347826087): < 4; PXC50 (MAX_EFFECT 6.479859895): < 4

**Q.** What does the source list for `OCCNc1nc(Nc2ccc(F)c(F)c2)nc2ccsc12`?
**A.** PXC50 (BOTTOM 1.719198718, HILLSLOPE 0.904710071, MAX_EFFECT 90.94412331, TOP 99.0565164): 5.18; PXC50 (BOTTOM 2.94588064, HILLSLOPE 1.041078654, MAX_EFFECT 85.02202643, TOP 89.21565971): 5.26; PXC50 (BOTTOM 5.256543605, HILLSLOPE 0.944714137, MAX_EFFECT 88.2231405, TOP 97.0813666): 5.17

**Q.** What does the source list for `NC(=O)c1cccnc1Nc1cccc(S(N)(=O)=O)c1`?
**A.** PXC50 (MAX_EFFECT 5.69259962): < 4; PXC50 (MAX_EFFECT 12.33480176): < 4; PXC50 (MAX_EFFECT 15.08264463): < 4

**Q.** For `Cc1nc(-c2cc(Cl)c3c(c2)CC(CN)O3)c[nH]1` (stereo unspecified), which PXC50 (MAX_EFFECT 32.65306122) is on record?
**A.** < 4

**Q.** And the PXC50 (MAX_EFFECT 37.68115942)?
**A.** < 4

**Q.** What about the PXC50 (MAX_EFFECT 41.5061296) of the same compound?
**A.** < 4

**Q.** `CN(C)c1nc(N(C)C)c2cnn(C)c2n1` was tested. Which PXC50 (MAX_EFFECT 10.25145068) did it give?
**A.** < 4

**Q.** What about the PXC50 (MAX_EFFECT 21.69421488) of the same compound?
**A.** < 4

**Q.** And the PXC50 (MAX_EFFECT 22.46696035)?
**A.** < 4

**Q.** How did the PXC50 (BOTTOM -0.152929864, HILLSLOPE 0.883857243, MAX_EFFECT 83.3655706, TOP 93.53791092) turn out when `Cc1cc(Nc2ccc(F)c(F)c2)nc(NCCO)n1` was run?
**A.** 5.04

**Q.** What about the PXC50 (BOTTOM -2.585097693, HILLSLOPE 0.96868989, MAX_EFFECT 84.50413223, TOP 95.81491094) of the same compound?
**A.** 4.9

**Q.** And the PXC50 (BOTTOM -4.028659836, HILLSLOPE 0.891804294, MAX_EFFECT 83.70044053, TOP 100.2402145)?
**A.** 4.82

**Q.** For `CC(CO)Nc1nc(Nc2ccc(F)c(F)c2)nc2c1cnn2C` (stereo unspecified), which PXC50 (BOTTOM 2.552520772, HILLSLOPE 1.745088914, MAX_EFFECT 107.6446281, TOP 100.0) is on record?
**A.** 4.83

**Q.** What about the PXC50 (BOTTOM 8.006700064, HILLSLOPE 1.180035315, MAX_EFFECT 70.20872865, TOP 73.72941327) of the same compound?
**A.** 5.16

**Q.** What about the PXC50 (BOTTOM -2.864211308, HILLSLOPE 1.095022811, MAX_EFFECT 93.83259912, TOP 100.0) of the same compound?
**A.** 4.9

**Q.** With `OCCNc1nccc(Nc2cccc(F)c2)n1` as the compound, how does the PXC50 (MAX_EFFECT 6.168224299) read?
**A.** < 4

**Q.** What about the PXC50 (MAX_EFFECT 6.404958678) of the same compound?
**A.** < 4

**Q.** And the PXC50 (MAX_EFFECT 9.691629956)?
**A.** < 4
